POLH inh = blocks human DNA polymerase eta activity; Q9Y253; recombinant Pol eta, fluorescent DNA replication assay; Potency, µM (titrated, usually from 114 µM), for inactives: at the highest dose activity change, negative = inhibition, usual class: inhibitors; 390,000 tested, 1.2% active; note: potency is the fitted concentration of half-maximal effect; % is set by controls: 0 for no effect and ±100 for the full control effect
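Pol eta at 10 nM preincubated with compounds 15 min at room temperature; reaction started with fluorescent substrate (50 nM final) and read kinetically at 0 and 10 min.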
WRN helicase inh = WRN helicase (human) inhibition; WRN helicase unwinding, fluorescent forked duplex, kinetic; Potency, µM (highest dose often 114 µM), inactives show top-dose activity change, negative = inhibition, most hits filed as inhibitors; 360,000 tested, 0.46% active; AID 651768; note: potency is the fitted concentration of half-maximal effect; % is set by controls: 0 for no effect and ±100 for the full control effect; nearly all actives have a fitted effect of over 55% in size
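Primary qHTS, 1536-well format. 20 nM WRN + compound, 15 min RT; start with 100 nM forked fluorophore/quencher duplex, 2 mM ATP (final); kinetic read ex 525/em 598 nm.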
Pol kappa inh = blocks human DNA polymerase kappa activity; Q9UBT6; purified Pol kappa, fluorescent DNA synthesis assay, 10 min; Potency, µM (top dose mostly 107 µM), for inactives: at the top dose activity, negative = inhibition, usual class: inhibitors; 400,000 tested, 0.53% active; AID 588579; note: potency is the fitted concentration of half-maximal effect; % is set by controls: 0 for no effect and ±100 for the full control effect
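50 nM final substrate added after 15 min RT preincubation of 10 nM Pol kappa with compound; fluorescence read at 0 and 10 min.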
Pol beta inh = blocks human DNA polymerase beta activity; P06746; Pol beta primer extension/strand displacement, fluorescence kinetic; Potency, µM (highest dose often 114 µM), for inactives: at the top dose activity change, negative = inhibition, hits mostly inhibitors; 340,000 tested, 1.3% active; AID 485314; note: potency is the fitted concentration of half-maximal effect; % is set by controls: 0 for no effect and ±100 for the full control effect
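Kinetic readout of DNA synthesis with strand displacement by Pol beta. Compound and 10 nM enzyme sit 15 min at room temperature; 50 nM substrate starts the reaction, read immediately and at 10 min.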
POLI inh = blocks human DNA polymerase iota activity; Q9UNA4; Pol iota fluorescent replication assay, 10 min; Potency, µM (doses to about 115 µM), for inactives: at the highest dose activity, negative = inhibition, hits mostly inhibitors; 390,000 tested, 1% active; note: potency is the fitted concentration of half-maximal effect
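Fluorescent replication assay read twice, at 0 min and 10 min after adding 50 nM (final) substrate. Enzyme (10 nM) and compounds were first incubated 15 min at room temperature; enzyme-free buffer wells were negative controls.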
PI5P4Ka inh = blocks human PI5P4K alpha kinase activity; P48426; PI5P4Kalpha enzyme, ADP-Glo luminescence, 60 min; hits give low values; max response, %; 330,000 tested, 1.2% active; AID 652105; active = max response of -50% or lower; inconclusive = between -30% and -50%; inactive = -30% or higher; note: value at the top dose of about 77 µM; % is set by controls: 0 for no effect and ±100 for the full control effect
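Luminescence from ADP-Glo served as readout of PI5P4Kalpha activity in a qHTS format. Reaction: enzyme, substrate, compound, ATP at 5 microM final, 60 min at RT.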
* = called active by the depositor; ? = inconclusive; · = no result shown; ! = not confirmed by another sample; [ ] = dose if it differs, or a comment. Only some compounds are listed: those with a hit (about 2.8% of all), similar ones and a draw of the others. Unless noted, calls come from the whole dose curve; as a rule, active = well fitted curve in the direction sought with a large enough effect; inconclusive = small, poorly fitted or top-dose-only effect, or another doubt; inactive = no such curve, though single readings can be large; an effect the other way counts as inactive or inconclusive.

SMILES | POLH inh | WRN helicase inh | Pol kappa inh | Pol beta inh | POLI inh | PI5P4Ka inh
COC(=O)CCC(=O)OC1(C)C(=O)C=C2C=C(c3ccsc3)OC=C2C1=O (stereo unspecified) | 5µM* | ? | 20µM* | · | 14µM* | -98*
C#CCOCCOCCOCCNc1nc(N2CCN(C(=O)CCCCCCCCCCNC(=O)[C@H]([C@@H](C)CC)n3cc(CCCCCN)nn3)CC2)nc(N2CCN(C(=O)CCCCCCCCCCNC(=O)[C@H](CO)n3cc(CCCCCN)nn3)CC2)n1 | -18% | 56µM* | -10% | · | ? | -50*
Cc1cc(C(=O)N/N=C/c2ccc(O)c(O)c2O)c(C)n1-c1ccccc1 | -26% | -5% | -18% | ? | -18% | -62*
NC(N)=NCCC[C@H](NC(=O)[C@@H](N)Cc1ccc(O)cc1)C(=O)O | · | · | 4%[19.4 µM] | · | · | ·
CC(C)CN(CC(C)C)C1=N/C(=C\c2ccco2)C(=O)N1c1ccccc1 | -11% | -17% | -39% | 28µM* | ? | -2
CCOC(=O)C1=C(C)N(CCCC(=O)O)C(=O)NC1c1ccc(Cl)cc1Cl (stereo unspecified) | -17% | 0% | 2% | 2% | 32% | -98*
COC(=O)C1=C(SC)N(c2ccccc2)C(c2ccccc2)CC1=O (stereo unspecified) | -2% | ? | 89µM* | 0% | 13% | 5
O=C(NCCCN1CCN(c2ccccc2)CC1)c1ccc2nc(CCc3ccccc3)oc2c1 | -25% | · | -5%[60.1 µM] | 17% | 4% | ·
Cc1ccc(Nc2nnc(SCC(O)=C(C#N)c3nc4ccccc4[nH]3)s2)c(C)c1 | ? | -8%[11.6 µM] | -12% | · | -6% | ?
CC(=O)c1sc(C(=O)O)c(-c2ccco2)c1-c1ccco1 | 22µM* | -36% | 45µM* | 20µM* | ? | ?
O=C(CN1CCOCC1)NN=Cc1ccc([N+](=O)[O-])o1 | · | -6% | · | · | · | -3
Cn1c(=O)c2[nH]c(NCCCN3CCOCC3)nc2n(C)c1=O | 2% | -2% | -4% | 89µM* | 5% | 0
O=C(Nc1nc(-c2ccccc2)cs1)c1ccc(=O)[nH]c1 | -15% | -6% | -2% | 1% | 147% | 2
CC(C)CNC(=O)C1Nc2ccccc2C2C=CCC12 (stereo unspecified) | -15% | 5% | -15% | · | ? | ?
C[C@H](NC(=O)/C(C#N)=C/c1ccc(O)c(O)c1)c1ccccc1 | 22µM* | · | ? | 5%[57.1 µM] | ? | ·
O=[N+]([O-])c1ccc(Nc2ccccc2)c2nonc12 | -14% | -12% | 4% | 5% | 10% | -26
N[C@H](CSC(c1ccccc1)(c1ccccc1)c1ccccc1)C(=O)O | · | · | -15%[60.1 µM] | · | · | ·
C[C@H](O)[C@@H]1C(=O)N2CCc3ccc(N4CCN(C)CC4)cc3[C@@H]2C[C@@H]1N(C)C(=O)c1cccnc1 | -27% | 3% | · | · | · | -3
N#Cc1c(-c2ccccc2)nc(SCC(=O)Nc2ccccc2)[nH]c1=O | 2% | -15% | -4% | -21% | 7% | ?
Cc1ccc(N2C(=O)CS(=O)(=O)C23C(=O)N(Cc2ccc(Cl)cc2)c2ccccc23)cc1C (stereo unspecified) | -17% | · | -4% | -21% | 27% | ·
CCOC(=O)N1CCN(Cc2nc(-c3cccs3)no2)CC1 | -7% | 1% | 4% | 37% | 20% | 11
COc1cc2cc(Oc3ccc4ccc(=O)oc4c3)c(=O)oc2cc1OC(=O)C=C(C)C | · | · | · | 14µM* | · | ·
Nc1ccc2c(c1)-c1ccccc1S(=O)(=O)N2 | 45µM* | -33% | ? | -2% | 14µM* | ?
O=C(COC(=O)c1ccccc1)NCc1ccco1 | 13µM* | -7%[11.6 µM] | ? | 25µM* | 28µM* | ?
CCOc1cc(/C=C(/C#N)c2ccc(F)cc2)ccc1OCc1ccc(C(=O)O)o1 | ? | -18% | -17% | -12% | -3% | 0
SMILES | POLH inh | WRN helicase inh | Pol kappa inh | Pol beta inh | POLI inh | PI5P4Ka inh
O=C(CC1(O)C(=O)N(CCc2ccccc2)c2ccc(Br)cc21)c1ccccc1 (stereo unspecified) | ? | · | -6% | 8% | 89µM* | ·
COC(=O)/C=C1/SC(=Nc2ccc(Cl)c(Cl)c2)NC1=O | 79µM* | -10%[11.6 µM] | -10% | 24% | -26% | -6
Cc1cc(C)nc(SCSc2nc(C)cc(C)n2)n1 | -8% | 13% | -11% | 1% | 1% | 4
CCOc1[nH]c(/N=C/c2ccccc2)c(C#N)c1C#N | · | · | -2% | · | ? | ·
Cc1cccc(C(=O)OCC(=O)Nc2nccs2)c1 | -17% | -1% | -7% | 15% | 8% | ·
O=C(/N=C1\NC(=O)C(F)(C(F)(F)F)S1)NC1CCCCC1 (stereo unspecified) | 6% | 50µM* | -8% | -29% | ? | -61*
O=C(Nc1ncnc2sc3c(c12)CCCCC3)c1ccco1 | 22µM* | 2% | -8% | 7% | -4% | 2
COc1cccc(C2CC(=O)N3CN(c4ccccc4F)CSC3=C2C#N)c1 (stereo unspecified) | -27% | 3% | -7% | 23% | -1% | -74*
COc1ccc(C(C(=O)NC2CCCC2)n2c(C3CCN(C(C)=O)CC3)nc3ccccc32)cc1 (stereo unspecified) | · | 1% | · | · | · | 0
Cc1ccc(S(C)(=O)=O)cc1C(=O)OCC(=O)N(Cc1ccccc1)Cc1ccccc1 | -27% | -7% | -24% | · | 14% | 7
O=C(OCC(=O)c1ccc(Cl)s1)c1cnccn1 | ? | -10% | -14% | ? | ? | -52*
Cc1cc2c(c(C)c1Cl)C(c1ccc3c(c1)OCO3)CC(c1ccccc1)O2 (stereo unspecified) | · | · | -9% | · | -3% | ·
O=C(NC1CCCCC1)N1CCN(Cc2ccco2)CC1 | -21% | 0% | 0% | 1% | 82% | -6
C#CCOCCOCCOCCNc1nc(N2CCN(C(=O)[C@H]([C@@H](C)CC)n3cc(CCC(=O)O)nn3)CC2)nc(N2CCN(C(=O)[C@H](CCCCN)n3cc(CCCC)nn3)CC2)n1 | -9% | 5% | 4% | · | 16% | 2
CN(C)S(=O)(=O)c1cccc(NC(=S)N/N=C/c2cc(Br)ccc2O)c1 | 3% | -27% | -3% | -1% | 39% | -61*
COc1cc([N+](=O)[O-])ccc1-c1ccc(/C=N/NC(N)=O)o1 | 9% | 17% | -13% | ? | 89µM* | -6
Cc1ccc(CCNC(=O)CCCn2c(=O)c3ccccc3n(Cc3ccccc3C)c2=O)cc1 | -14% | · | 0% | 1% | 30% | ·
COc1ccc(NC(=O)c2cc3ccccc3cc2OC)cc1OC | -12% | -6% | -14% | 29% | -21% | -3
CCN(C(=O)COC(=O)Cn1c(=O)oc2ccccc21)c1c(N)n(Cc2ccccc2)c(=O)[nH]c1=O | -7% | 4% | 0% | · | -1% | -2
CCS(=O)(=O)c1cccc(C(=O)Nc2ccc(-c3nc4ccccc4s3)c(O)c2)c1 | ? | · | -5%[60.1 µM] | 20µM* | ? | ·
C/C(=N\Nc1nc2ccccc2c(=O)n1O)c1ccco1 | ? | -14%[11.6 µM] | -23% | ? | 18µM* | ?
COc1cccc2sc(Nc3nc(-c4cc5ccccc5oc4=O)cs3)nc12 | ? | ? | ? | 35µM* | ? | ?

Screening results: PubChem, National Center for Advancing Translational Sciences (NCATS)
